Experimental data as given in ChEMBL document CHEMBL3988442, “University of Dundee, Small-Polar-MMV Screening Library” (2021).
For part of these data: Measured potencies and affinities stand elsewhere.

Tests used:
Design in all cases: scale not given: direction of the effect not stated beside the values
[1] = molecular target: Protein translocase subunit SecA (Escherichia coli (strain K12)) (UniProt P10408); experiment: Assay to Identify E. coli SecA ATPase Inhibitors; assay type: functional; conditions: 30 µM
Protein translocase subunit SecA (Escherichia coli (strain K12)), sequence (P10408 whole entry): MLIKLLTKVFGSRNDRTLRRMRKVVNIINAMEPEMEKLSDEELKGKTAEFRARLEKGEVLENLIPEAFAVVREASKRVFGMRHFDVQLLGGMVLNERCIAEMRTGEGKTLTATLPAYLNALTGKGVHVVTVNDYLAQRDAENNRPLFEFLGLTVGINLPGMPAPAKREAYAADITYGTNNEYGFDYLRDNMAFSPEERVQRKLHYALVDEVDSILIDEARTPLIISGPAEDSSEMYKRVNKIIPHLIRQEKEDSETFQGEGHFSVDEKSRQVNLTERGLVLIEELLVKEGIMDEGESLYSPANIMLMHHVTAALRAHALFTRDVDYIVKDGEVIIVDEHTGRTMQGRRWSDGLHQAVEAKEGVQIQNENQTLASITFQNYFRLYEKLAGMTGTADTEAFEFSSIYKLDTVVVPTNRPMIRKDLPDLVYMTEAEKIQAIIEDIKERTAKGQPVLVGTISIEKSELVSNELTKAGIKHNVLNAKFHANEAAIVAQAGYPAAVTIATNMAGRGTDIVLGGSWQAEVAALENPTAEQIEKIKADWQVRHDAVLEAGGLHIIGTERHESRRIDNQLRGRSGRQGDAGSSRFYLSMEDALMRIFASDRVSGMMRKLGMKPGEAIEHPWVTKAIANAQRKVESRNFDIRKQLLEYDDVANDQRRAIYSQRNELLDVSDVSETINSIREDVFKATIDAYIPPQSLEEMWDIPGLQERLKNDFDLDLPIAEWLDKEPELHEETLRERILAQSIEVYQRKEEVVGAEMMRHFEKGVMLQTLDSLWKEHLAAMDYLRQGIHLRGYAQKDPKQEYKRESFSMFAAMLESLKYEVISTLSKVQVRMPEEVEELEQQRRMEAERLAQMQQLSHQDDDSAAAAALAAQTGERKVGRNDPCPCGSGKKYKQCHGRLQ

[2] = molecular target: T1, Ubiquitin-activating enzyme e1, putative (Leishmania donovani (strain BPK282A1)) (UniProt E9BSI1); experiment: Leishmania donovani Ubiquitin Activating Enzyme (LdE1); assay type: functional; conditions: 30 µM
T1 sequence (whole entry): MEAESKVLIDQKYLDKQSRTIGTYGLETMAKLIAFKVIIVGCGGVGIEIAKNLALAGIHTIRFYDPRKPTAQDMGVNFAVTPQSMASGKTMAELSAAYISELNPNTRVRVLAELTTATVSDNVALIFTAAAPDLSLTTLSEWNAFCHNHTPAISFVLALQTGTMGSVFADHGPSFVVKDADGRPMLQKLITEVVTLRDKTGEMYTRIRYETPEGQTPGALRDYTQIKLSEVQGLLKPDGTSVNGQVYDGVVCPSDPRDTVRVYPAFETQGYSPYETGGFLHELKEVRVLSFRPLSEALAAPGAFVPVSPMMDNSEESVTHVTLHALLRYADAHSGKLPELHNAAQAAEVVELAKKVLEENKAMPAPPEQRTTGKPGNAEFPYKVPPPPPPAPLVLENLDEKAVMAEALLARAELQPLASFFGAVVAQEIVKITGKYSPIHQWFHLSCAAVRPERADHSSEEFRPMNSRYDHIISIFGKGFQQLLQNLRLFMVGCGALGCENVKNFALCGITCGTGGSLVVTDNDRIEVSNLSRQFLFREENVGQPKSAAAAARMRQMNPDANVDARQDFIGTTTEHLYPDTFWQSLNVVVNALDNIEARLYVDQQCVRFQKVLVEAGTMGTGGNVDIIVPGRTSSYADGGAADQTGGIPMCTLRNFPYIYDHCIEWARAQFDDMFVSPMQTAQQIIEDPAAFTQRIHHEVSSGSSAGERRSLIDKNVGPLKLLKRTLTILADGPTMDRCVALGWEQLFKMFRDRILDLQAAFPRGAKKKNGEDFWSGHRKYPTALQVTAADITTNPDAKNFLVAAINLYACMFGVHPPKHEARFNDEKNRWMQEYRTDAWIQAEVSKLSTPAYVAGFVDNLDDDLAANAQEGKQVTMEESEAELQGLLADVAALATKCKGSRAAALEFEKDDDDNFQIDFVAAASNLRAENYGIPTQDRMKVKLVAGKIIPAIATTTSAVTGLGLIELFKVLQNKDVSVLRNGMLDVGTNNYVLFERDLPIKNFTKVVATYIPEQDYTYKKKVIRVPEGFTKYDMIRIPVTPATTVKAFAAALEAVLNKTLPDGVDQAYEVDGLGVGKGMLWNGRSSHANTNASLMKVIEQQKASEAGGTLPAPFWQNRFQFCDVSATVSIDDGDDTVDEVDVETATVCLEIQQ

[3] = molecular target: AMP-activated protein kinase, AMPK (Homo sapiens) (UniProt P54646+O43741+P54619+Q9UGJ0+Q9Y478+Q13131+Q9UGI9); experiment: AMP-dependent Kinase enzyme assay. An in vitro enzyme assay that detects ADP turnover that is directly proportional to AMPK activity. This uses naive AMPK that is activated during the assay with MK-8722; assay type: functional; conditions: 30 µM
[4] = molecular target: Sialic acid-binding Ig-like lectin 9 (Homo sapiens) (UniProt Q9Y336); experiment: Hs-Siglec9 ALPHAscreen SOP 20170721; conditions: 10 µM
Sialic acid-binding Ig-like lectin 9 (Homo sapiens), sequence (Q9Y336 whole entry): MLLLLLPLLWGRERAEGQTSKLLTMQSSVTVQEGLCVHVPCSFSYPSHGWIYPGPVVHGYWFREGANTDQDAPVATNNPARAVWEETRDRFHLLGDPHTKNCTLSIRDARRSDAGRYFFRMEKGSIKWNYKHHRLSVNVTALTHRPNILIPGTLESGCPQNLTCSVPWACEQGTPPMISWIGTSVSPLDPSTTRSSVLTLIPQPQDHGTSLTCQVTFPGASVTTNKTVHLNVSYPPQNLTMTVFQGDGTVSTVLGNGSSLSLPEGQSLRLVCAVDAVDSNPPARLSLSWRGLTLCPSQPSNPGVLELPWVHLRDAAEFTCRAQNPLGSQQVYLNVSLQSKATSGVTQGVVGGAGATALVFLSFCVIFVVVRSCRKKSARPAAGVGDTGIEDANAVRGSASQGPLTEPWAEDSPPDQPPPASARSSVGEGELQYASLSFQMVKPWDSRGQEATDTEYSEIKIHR

Trypanosoma cruzi = experiment: Trypanosoma cruzi phosphomannomutase and mannose-1-phosphate guanylyltransferase assay; assay type: functional; conditions: 10 µM
[5] = molecular target: T2, Arginase-2, mitochondrial (Homo sapiens) (UniProt P78540); experiment: in vitro enzyme assay to detect the production of urea directly proportional to the activity of Arginase II; assay type: functional; conditions: 33.3 µM; further: in the data most compounds retested in dose-response had high values
T2 sequence (whole entry): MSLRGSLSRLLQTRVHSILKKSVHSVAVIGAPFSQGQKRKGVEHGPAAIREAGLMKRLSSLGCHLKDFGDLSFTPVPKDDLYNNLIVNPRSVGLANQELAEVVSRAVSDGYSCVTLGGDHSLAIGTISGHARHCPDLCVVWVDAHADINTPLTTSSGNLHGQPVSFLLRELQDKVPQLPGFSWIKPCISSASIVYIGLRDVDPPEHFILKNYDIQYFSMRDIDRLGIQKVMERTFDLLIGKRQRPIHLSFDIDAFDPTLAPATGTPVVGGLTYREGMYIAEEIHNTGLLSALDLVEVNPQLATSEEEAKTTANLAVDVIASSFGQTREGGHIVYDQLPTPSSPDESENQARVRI

[6] = molecular target: T3, Proteasome subunit beta (Trypanosoma cruzi) (UniProt O96673); experiment: Trypanosoma cruzi proteasome chymotrypsin-like activity (TcProtChymo) assay.; further: in the data most compounds retested in dose-response had high values; assay type: functional; conditions: 9.37 µM
T3 sequence (whole entry): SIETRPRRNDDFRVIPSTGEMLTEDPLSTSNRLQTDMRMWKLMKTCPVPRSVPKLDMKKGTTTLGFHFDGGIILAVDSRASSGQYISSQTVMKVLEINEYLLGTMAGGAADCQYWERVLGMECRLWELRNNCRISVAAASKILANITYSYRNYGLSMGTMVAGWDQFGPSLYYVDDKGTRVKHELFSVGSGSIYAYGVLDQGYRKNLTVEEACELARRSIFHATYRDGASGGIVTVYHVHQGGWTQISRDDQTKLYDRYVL

Homo sapiens = organism: Homo sapiens; experiment: To identify inhibition of the IFN signalling (Jak-Stat) pathway via expression of an eGFP reporter gene under the control of an IFN-stimulated response element (ISRE) containing MxA promoter.; assay type: functional; conditions: 30 µM
[7] = molecular target: T4, Tyrosyl-tRNA synthetase, putative (Trypanosoma cruzi (strain CL Brener)) (UniProt Q4DSP6); experiment: Trypanosoma cruzi tyrosyl tRNA synthetase (TcYRS) _High Tyrosine SOP; assay type: functional; conditions: 30 µM; further: in the data most compounds retested in dose-response had high values
T4 sequence (whole entry): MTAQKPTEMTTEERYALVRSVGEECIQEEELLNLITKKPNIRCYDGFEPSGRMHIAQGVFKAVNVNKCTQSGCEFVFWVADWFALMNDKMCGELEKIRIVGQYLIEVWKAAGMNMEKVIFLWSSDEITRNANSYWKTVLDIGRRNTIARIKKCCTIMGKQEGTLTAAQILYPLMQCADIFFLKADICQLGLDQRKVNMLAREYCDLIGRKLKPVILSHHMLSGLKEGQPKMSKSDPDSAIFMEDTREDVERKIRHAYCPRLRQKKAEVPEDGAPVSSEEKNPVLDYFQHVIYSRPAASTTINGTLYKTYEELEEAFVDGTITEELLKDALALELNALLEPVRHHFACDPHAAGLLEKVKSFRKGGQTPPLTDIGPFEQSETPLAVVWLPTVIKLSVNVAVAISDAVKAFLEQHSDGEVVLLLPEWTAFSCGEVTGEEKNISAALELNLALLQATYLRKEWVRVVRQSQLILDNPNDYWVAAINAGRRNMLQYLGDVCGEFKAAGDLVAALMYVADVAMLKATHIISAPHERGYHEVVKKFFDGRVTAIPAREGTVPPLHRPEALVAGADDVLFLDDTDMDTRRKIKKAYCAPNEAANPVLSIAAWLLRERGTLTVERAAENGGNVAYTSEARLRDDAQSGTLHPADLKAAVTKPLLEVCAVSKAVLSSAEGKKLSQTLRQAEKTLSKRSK

[8] = molecular target: T4, Tyrosyl-tRNA synthetase, putative (Trypanosoma cruzi (strain CL Brener)); experiment: Trypanosoma cruzi tyrosyl tRNA synthetase (TcYRS) SOP; assay type: functional; conditions: 30 µM
[9] = molecular target: Chromo domain-containing protein 1 (Saccharomyces cerevisiae (strain ATCC 204508 / S288c) (Baker's yeast)) (UniProt P32657); experiment: ScCHD-1 Enzyme Inhibition Assay; assay type: functional; conditions: 30 µM; further: in the data most compounds retested in dose-response had high values
Chromo domain-containing protein 1 (Saccharomyces cerevisiae (strain ATCC 204508 / S288c) (Baker's yeast)), sequence (P32657 whole entry, the tested form may be a part): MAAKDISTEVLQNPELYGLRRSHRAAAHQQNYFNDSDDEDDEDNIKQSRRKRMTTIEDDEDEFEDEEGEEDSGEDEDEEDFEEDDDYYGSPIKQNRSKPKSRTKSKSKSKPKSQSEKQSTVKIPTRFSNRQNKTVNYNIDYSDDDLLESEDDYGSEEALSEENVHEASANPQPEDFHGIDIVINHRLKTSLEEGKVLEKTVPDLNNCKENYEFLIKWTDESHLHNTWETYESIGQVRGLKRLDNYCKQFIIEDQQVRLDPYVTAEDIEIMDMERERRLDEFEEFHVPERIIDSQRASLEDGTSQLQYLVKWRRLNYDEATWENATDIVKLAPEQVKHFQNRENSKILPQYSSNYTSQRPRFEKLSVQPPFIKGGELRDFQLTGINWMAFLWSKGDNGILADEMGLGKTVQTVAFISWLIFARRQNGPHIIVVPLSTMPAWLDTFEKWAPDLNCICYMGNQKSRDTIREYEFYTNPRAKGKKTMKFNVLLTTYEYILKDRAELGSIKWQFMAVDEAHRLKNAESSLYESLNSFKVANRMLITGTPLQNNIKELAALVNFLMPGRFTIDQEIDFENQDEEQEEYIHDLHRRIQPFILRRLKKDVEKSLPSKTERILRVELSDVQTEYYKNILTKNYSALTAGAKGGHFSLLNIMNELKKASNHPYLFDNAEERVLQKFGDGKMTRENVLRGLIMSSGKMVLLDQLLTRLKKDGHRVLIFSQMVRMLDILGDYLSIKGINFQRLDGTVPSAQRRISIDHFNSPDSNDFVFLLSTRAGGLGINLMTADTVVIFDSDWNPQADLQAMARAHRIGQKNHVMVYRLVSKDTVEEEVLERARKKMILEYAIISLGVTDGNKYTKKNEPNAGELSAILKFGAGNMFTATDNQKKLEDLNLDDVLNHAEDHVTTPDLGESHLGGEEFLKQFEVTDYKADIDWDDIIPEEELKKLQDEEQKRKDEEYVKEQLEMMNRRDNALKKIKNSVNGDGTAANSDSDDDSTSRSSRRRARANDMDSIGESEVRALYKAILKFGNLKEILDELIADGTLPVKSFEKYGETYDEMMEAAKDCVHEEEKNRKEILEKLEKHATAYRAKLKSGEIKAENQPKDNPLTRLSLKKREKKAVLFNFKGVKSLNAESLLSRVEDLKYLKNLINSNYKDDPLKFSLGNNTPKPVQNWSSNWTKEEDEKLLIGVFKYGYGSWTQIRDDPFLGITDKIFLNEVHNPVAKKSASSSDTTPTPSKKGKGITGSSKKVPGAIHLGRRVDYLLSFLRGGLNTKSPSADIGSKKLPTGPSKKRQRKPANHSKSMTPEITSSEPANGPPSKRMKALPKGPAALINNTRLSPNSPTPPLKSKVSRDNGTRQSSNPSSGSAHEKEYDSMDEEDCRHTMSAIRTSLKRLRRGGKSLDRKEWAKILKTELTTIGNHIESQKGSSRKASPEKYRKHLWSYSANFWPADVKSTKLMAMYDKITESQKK

Row | SMILES | Percent Effect [1] [%] | Percent Effect [2] [%] | Percent Effect [3] [%] | Percent Effect [4] [%] | Percent Effect (Trypanosoma cruzi) [%] | Percent Effect [5] [%] | Percent Effect [6] [%] | Percent Effect (Homo sapiens) [%] | Percent Effect [7] [%] | Percent Effect [8] [%] | Percent Effect [9] [%]
1 | N#CCCCS(=O)(=O)N1CCCC1CC(=O)c1cccs1 (stereo unspecified) | -2.19 | 2.7 | -3.83 | 2.31 | -1.93 | -3.81 | 3.1 | -1.42 | -0.529 | -4.88 | -0.34
2 | Cc1nc(C2CCCN(C(=O)c3ccco3)C2)no1 (stereo unspecified) | -7.21 | 1.27 | 1.16 | -2.53 | -0.308 | -0.645 | 1.37 | 16 | 1.04 | -7.59 | -4.36
3 | Cc1nc(C)c(CC(=O)Nc2ncc(C)s2)c(=O)[nH]1 | -0.904 | 13.2 | -1.41 | 14.1 | 1.5 | -1.53 | -2.51 | -6.67 | 5.39 | 17.1 | -5.26
4 | CC(C)(C)OC(=O)CNC(=O)CCc1nnc(-c2ccsc2)o1 | -5.71 | 5.2 | 2.21 | 5.6 | -0.688 | 24.8 | 16.1 | 6.67 | 3.23 | 3.7 | -0.78
5 | Cc1cc(C2CCCN(C(=O)c3ccc(C)[nH]c3=O)C2)n[nH]1 (stereo unspecified) | 1.38 | 0 | -0.306 | 6.13 | -1.04 | -0.401 | 1.08 | -7.96 | 3.45 | -1.24 | 4.03
6 | CC(C)Cc1nc(OCC(=O)O)c(C#N)c2c1CCC2 | 1.44 | 9.33 | -5.52 | -3.77 | 1.57 | -2.29 | 9.24 | 3.54 | -1.06 | 2.56 | -8.05
7 | COc1ccc(CNC2CCCN(Cc3noc(C)n3)C2)cc1F (stereo unspecified) | -10.4 | 10.4 | 0.711 | 4.31 | -5.06 | -3.2 | -1.01 | 32.5 | 0.971 | -2.44 | -5.61
8 | COc1ccc(CCC(=O)Nc2cccnc2N2CCCC2)cc1Br | -6.14 | 8.11 | -7.1 | 0.341 | -5.57 | 2.81 | 3.42 | 13.8 | 5.42 | 6.17 | -2.84
9 | CN(C)CCO[C@@H]1CC[C@H]2[C@H]1OCCN2C(=O)CCc1ccccc1 | -1.21 | 2.67 | -7.4 | -1.11 | -2.7 | -57.5 | 0.171 | -1.39 | 0 | 2.5 | -6.72
10 | N#Cc1cc(NC(=O)c2ccsc2)ccc1N1CCC(O)CC1 | -2.1 | 13.5 | -3.83 | 18.9 | 5.99 | 12.9 | 19.3 | 27.8 | 4.76 | 14.6 | -1.54
11 | Cc1cccc(-c2noc(CN3CCCC(Cn4cncn4)C3)n2)c1 (stereo unspecified) | -6.12 | 20.2 | -9.05 | 10.8 | 8.59 | 3.04 | 5.16 | 5.05 | 6.4 | 21.5 | -4.86
12 | CCCOc1cc(C)ccc1NC(=O)NCCC(=O)N(C)C | -4.1 | 13.7 | -1.53 | -3 | -3.33 | 4.09 | 20.6 | 10.2 | 6.45 | 15 | -2.56
13 | CC(=O)N1CCCN(C(=O)c2oc(Br)cc2C)CC1 | -0.989 | 10.8 | -1.11 | 15.2 | 2.12 | 6.19 | 21.4 | 4.33 | 2.65 | 17.1 | -7.7
14 | CN(C(=O)NCc1ccncc1)C1CCN(c2ccccc2)C1=O (stereo unspecified) | -4.85 | 13.2 | -3.87 | 3.74 | 6.58 | -3.06 | 10 | 5.78 | 6.37 | 12.2 | -10.8
15 | COc1ccccc1CN1CC[C@H]2C[C@@H](C(=O)N3CCCC3)O[C@H]2C1 | 2.23 | 13 | 4.84 | -5.31 | -7.99 | 4.52 | 8.88 | 6 | 6.35 | 14.1 | -7.87
16 | Cn1cc(Br)c(=O)c(NS(=O)(=O)c2cc(F)ccc2Cl)c1 | -3.11 | 2.7 | -8.02 | 5.84 | 9.07 | -2.38 | 13.3 | 6.19 | 0.529 | -2.44 | -0.642
17 | Cc1nn(C)c(C)c1C1COCCN1C(=O)c1cnc(N)c(Cl)c1 (stereo unspecified) | -2.77 | 23.4 | 2.76 | -1.47 | -2.62 | 0.356 | 10.1 | 4.22 | 3.88 | 19.5 | -7.54
18 | Fc1cccc(-c2nc(CN3CCCCC3Cn3cncn3)co2)c1 (stereo unspecified) | -2.29 | 7.59 | 1.61 | 1.08 | 7.65 | 1.52 | 1.72 | -27.5 | 3.45 | 13.9 | -6.86
19 | O=C(NCCNc1cnccn1)N1CCCC1 | -4.38 | 6.33 | 8.17 | -3.74 | -2.56 | 1.94 | 5.15 | 8.14 | 1.04 | 5.06 | -18.6
20 | O=C(Nc1cccnc1)[C@H]1CO[C@H]2CCN(c3ncc(F)cn3)C[C@H]2C1 | -3.71 | 5.33 | 2.01 | 4.5 | 0 | -55 | 11.6 | -7 | 8.33 | 5 | -9.48
21 | Cc1csc(N2CCN(CCc3ccccn3)CC2C)n1 (stereo unspecified) | -0.657 | 8.22 | -7.28 | 9.14 | 6.07 | -3.64 | 4.79 | 17.9 | 4.3 | 5 | -1.43
